# Source: PubChem BioAssay
# Many of the other results were omitted from the sample, so hits are more common in it than they were.
# DT40 TDP1 no CPT – qHTS for Inhibitors of human tyrosyl-DNA phosphodiesterase 1 (TDP1): qHTS in cells in absence of CPT. AID 686978, 2013. 420,000 compounds, 15% hits. Potency, µM (doses to about 46.2 µM), for inactives: top-dose activity change, negative = growth inhibition, hits mostly inhibitors. DT40 Tdp1-/- hTDP1 cells, no CPT, ATP luminescence, 48 h; further: potency means the concentration at half of the fitted maximal effect; nearly all actives have a fitted effect of over 55% in size
#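 Cells were dispensed at 400 per well, compounds added by pin tool, plates incubated ≥48 hr at 37 °C, then CellTiter-Glo added for 30 min at room temperature before luminescence reading. Line: DT40 Tdp1-/- complemented with hTDP1; camptothecin omitted.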
# HT1080 IDH1KD tx – HT-1080 IDH1 knockdown cell toxicity (counter line). HT-1080 IDH1 knockdown viability, ATP luminescence, 48 h. Potency, µM (titrated, usually from 46.1 µM), for the others: at the highest dose activity, negative = toxicity, actives largely listed as cytotoxic. 360,000 compounds, 2% hits;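 further: potency means the concentration at half of the fitted maximal effect; 0% = DMSO wells and -100% = cell-free medium wells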
#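 % activity derives from luminescence (CellTiter-Glo), normalised to DMSO and no-cell wells. HT-1080-IDH1KD cells, 750/well, had 48 h compound exposure at 37 °C.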
# IL1B secr inh – inhibitors of inflammasome signaling (IL-1 beta secretion). THP-1 LPS/ATP IL-1B secretion, AlphaLISA, 16 h; hits give low values. activity change, % at 57.5 µM. 360,000 compounds, 4.7% hits. AID 743279; in the data active means activity change below about -50%; inconclusive means mostly about -30% to -49%
#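 THP-1 cells pretreated 1 hr with compounds (up to 57.5 uM final), then stimulated with LPS (250 ng/mL final) plus ATP (1.25 mM final); secreted IL-1B measured by AlphaLISA after 16 hr, decreased signal indicating inhibition.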
# 12-LOX inh – inhibitors of human 12S-lipoxygenase ALOX12. 580,000 compounds, 1.1% hits. purified 12hLO, xylenol orange hydroperoxide absorbance. Potency, µM (highest dose often 108 µM), for inactives: at the top dose activity change, negative = inhibition, hits mostly inhibitors. P18054; further: potency means the concentration at half of the fitted maximal effect
# Target sequence (P18054 whole entry, looked up): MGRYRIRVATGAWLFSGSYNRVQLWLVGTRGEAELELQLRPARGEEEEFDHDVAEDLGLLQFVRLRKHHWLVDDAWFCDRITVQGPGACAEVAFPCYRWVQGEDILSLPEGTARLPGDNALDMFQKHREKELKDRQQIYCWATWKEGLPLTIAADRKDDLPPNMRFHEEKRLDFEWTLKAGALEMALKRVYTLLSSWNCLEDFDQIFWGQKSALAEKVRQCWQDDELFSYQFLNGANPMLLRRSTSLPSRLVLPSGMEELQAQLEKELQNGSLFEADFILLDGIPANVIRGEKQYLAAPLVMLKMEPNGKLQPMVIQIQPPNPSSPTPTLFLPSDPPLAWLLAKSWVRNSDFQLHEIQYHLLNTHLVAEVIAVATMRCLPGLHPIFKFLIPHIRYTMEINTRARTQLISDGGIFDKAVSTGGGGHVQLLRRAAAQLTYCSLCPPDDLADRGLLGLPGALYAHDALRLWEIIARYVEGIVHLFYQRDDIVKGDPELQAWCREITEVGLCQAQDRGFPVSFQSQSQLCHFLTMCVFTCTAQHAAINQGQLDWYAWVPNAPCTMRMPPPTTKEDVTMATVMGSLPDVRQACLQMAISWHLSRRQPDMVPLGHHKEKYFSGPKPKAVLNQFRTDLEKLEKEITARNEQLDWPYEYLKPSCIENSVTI
#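 Purified human 12hLO (150 nM final) in 25 mM Hepes, 0.01% Triton X-100, pH 7.0 was preincubated 15 min at room temperature with compound. Then 40 uM arachidonic acid was added, 30 min. Hydroperoxide was read by Fe-XO absorbance ratio 573/405 nm.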
# DT40 TDP1 CPT – growth inhibition of DT40 Tdp1-/-;hTDP1 cells with camptothecin (screen for TDP1 inhibitors); chicken DT40 Tdp1-/-;hTDP1 cells + 20 nM CPT, ATP luminescence, 48 h; Potency, µM (doses to about 46.2 µM), for the others: at the highest dose activity change, negative = growth inhibition, usual class: inhibitors; 420,000 compounds, 12% hits; further: potency means the concentration at half of the fitted maximal effect; nearly all actives have a fitted effect of over 55% in size
#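 Cell growth measured by CellTiter-Glo luminescence after a minimum 48 h, 37 C compound exposure with 20 nM CPT in Tdp1-knockout DT40 cells stably expressing hTDP1, seeded 400/well; qHTS titration format.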
# HT1080NT lethal – kills 2HG-producing HT-1080-NT fibrosarcoma cells; 360,000 compounds, 1.6% hits; HT-1080-NT fibrosarcoma viability, CellTiter-Glo ATP luminescence, 48 h; Potency, µM (series often up to 46.1 µM), without a hit: at the highest dose activity, negative = less viability, actives largely listed as cytotoxic; AID 686970;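 further: NT is the 2HG producing partner of a matched IDH1 knockdown line; potency means the concentration at half of the fitted maximal effect; 0% = DMSO-treated cells and -100% = media-only wells without cells; nearly all actives have a fitted effect of over 55% in size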
#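 Viability of the 2HG-overproducing fibrosarcoma line after 48 hours of compound exposure at 37 degrees C was determined by luminescence with CellTiter-Glo, and concentration-effect curves were then fitted and categorized.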
# * hit, by the source's call; ? = inconclusive; . = not tested or not shown; [ ] = dose if it differs, or a comment. Unless noted, the call rests on the fitted dose curve; in most records, active means well fitted curve in the direction sought with a large enough effect; inconclusive means small, poorly fitted or top-dose-only effect, or another doubt; inactive means no such curve, though single readings can be large; an effect the other way counts as inactive or inconclusive. Unless noted, on the % scale 0 is the no-effect control and ±100 the full control effect.
SMILES,DT40 TDP1 no CPT,HT1080 IDH1KD tx,IL1B secr inh,12-LOX inh,DT40 TDP1 CPT,HT1080NT lethal
CC(C)(C)[C@@H]1COC(=O)[C@H](Cc2ccc(F)cc2)CC/C=C\C[C@H](CC(=O)N(CCO)Cc2ccccc2)C(=O)N1,9.2µM*,?,?,0%,9.2µM*,?
CCOc1ccccc1/C=N/Nc1nc(C)cc(=O)[nH]1,-12%,7%,-5,.,-11%,-2%
COc1cccc(NC(=O)CN(C)C(=O)c2cccc(S(=O)(=O)N3CCN(c4ccc(F)cc4)CC3)c2)c1,16µM*,-10%,10,11%,16µM*,-16%
COc1ccc2[nH]c(=O)c(CN(CC3CCCO3)C(=O)Nc3ccc(F)cc3)cc2c1 (configuration not stated),12µM*,-1%,3,474%,16µM*,-5%
CCCOc1ccc(F)cc1-c1cc(C(=O)Nc2cc(OC)c(OC)c(OC)c2)[nH]n1,15µM*,?,-11,2%,8.2µM*,?
CCc1ccccc1NC(=O)C1CCN(C(=O)N2CCOc3ccccc32)CC1,21µM*,-2%,9,4%,?,8%
CCOc1ccccc1/C=N/Nc1ccnc(=O)[nH]1,2.9µM*,0%,33,?,5.2µM*,-15%
O=C(c1cccs1)N1CCC(O)(c2ccccc2)[C@H](N2CCCC2)C1 (some centres not stated),.,.,.,251%,.,.
Cc1nc(N2CCOCC2)nc2c1CCC2,-31%,24%,-12,0%,-27%,-2%
COc1ccc(C(CNc2nc(-c3cccnc3)nc3ccccc23)N(C)C)cc1 (configuration not stated),?,16µM*,-82*,-28%,?,16µM*
COCc1ccc(C(=O)N2CCNCC(C(=O)O)C2)cc1 (configuration not stated),.,.,.,0%,.,.
COc1cccc(/C=N/N2CCN(C3c4ccccc4-c4ccccc43)CC2)c1O,16µM*,1%,-6,7%,?,-2%
O=C(c1csnn1)N1CCC2(CC1)CN(c1ccccc1)C2,?,.,.,-1%[57.4 µM],16µM*,.
CCCN(CC(=O)Nc1ccc(Cl)cc1Cl)C(=O)/C=C/c1cc(OC)ccc1OC,29µM*,-4%,0,-9%,?,-2%
CNc1nccc(N2CCC(CC(=O)NCCN3CCOCC3)CC2)n1,.,.,.,55%,.,.
O=C1CCCCC1Sc1nnc(Cc2cccs2)n1CCc1ccccc1 (configuration not stated),23µM*,-5%,?,0%,?,-11%
O=C(O)CCC(=O)N1CCC2(CC1)CC(c1cccnc1)=NO2,.,.,.,7%[6.33 µM],.,.
Cc1nc(/C(N)=N/OC(=O)c2c(-c3ccccc3Cl)noc2C)cs1,?,?,-89*,217%,-26%,?
Oc1ccccc1-c1nc2c3ccccc3c3ccccc3c2[nH]1,18µM*,?,29,-5%,21µM*,?
CCCCCCCCC(c1nc2ccccc2[nH]1)N1CCN=C(c2ccccc2)C1=O (configuration not stated),?,?,-4,18%,?,?
COc1ccc2nc(SCC(=O)N3N=C(c4ccco4)CC3c3cccs3)[nH]c2c1 (configuration not stated),.,.,.,0%,.,.
Cc1ccc(CNC(=O)OC(C)(C)C)c(/C=C/S(=O)(=O)NCc2ccc(F)cc2)c1,.,.,.,7%,.,.
CC(C)(C)C1CCC(OCC(O)CN(CCO)CCO)CC1 (configuration not stated),.,.,.,7%,.,.
Cc1ccc(Nc2nc(N/N=C\c3ccc4c(c3)OCO4)nc(N3CCOCC3)n2)cc1,9.2µM*,26µM*,-28,-1%,8.2µM*,?
COC(=O)[C@H]1C[C@H](OC(=O)NC2CCCC2)[C@@]2(O)CN(S(=O)(=O)c3ccc(C)cc3)CC2[C@H]1C(=O)OC (some centres not stated),-28%,1%,-18,-6%,-11%,11%
SMILES,DT40 TDP1 no CPT,HT1080 IDH1KD tx,IL1B secr inh,12-LOX inh,DT40 TDP1 CPT,HT1080NT lethal
Cc1cccc(C)c1NC(=O)CN1CCCN(c2ccc(C(F)(F)F)cn2)CC1,.,.,.,-15%,.,.
Cc1noc([C@@H]2CN(C(=O)CC(C)C)C[C@H]2CO)n1,.,.,.,33%,.,.
COc1ccc(N2CCN(CCCNC(=O)C3CCC(CNc4nc(=S)[nH]c5ccccc45)CC3)CC2)cc1 (configuration not stated),23µM*,-11%,-7,-15%,?,-13%
O=C(c1ccc(S(=O)(=O)N2CCCC2)cc1)N1CCN(c2cccc(Cl)c2)CC1,18µM*,-4%,-26,0%,23µM*,-17%
CSc1ccc(CN(C)C(=O)c2cccc(S(=O)(=O)NCc3ccccc3)c2)cc1,?,-16%,0,4%,?,-2%
COc1ccc(C(=O)C2CCCN(C(=O)Cc3c(C)noc3C)C2)cc1OC (configuration not stated),10%,-12%,19,?,5%,-4%
Cc1ccc(CN2C(=O)N/C(=C\c3cccn3-c3cccc(C(=O)O)c3)C2=O)cc1,7.3µM*,-7%,38,?,8.2µM*,-1%
COc1ccc(Cn2cc(C(=O)c3ccc(Cl)cc3)c(=O)c3cc4c(cc32)OCO4)cc1,23µM*,.,.,-9%,?,.
CCOc1ccccc1NC(=O)CSc1nccn1-c1cccc(C(F)(F)F)c1,.,.,.,-8%,.,.
COc1cccc(C(=O)Nc2nc3nc(-c4ccccc4)cc(=O)n3[nH]2)c1,-16%,.,.,-3%,-2%,.
COc1ccccc1NC(=O)Nc1nc(-c2cccnc2)nc2ccccc12,.,.,.,233%,.,.
COc1ccc(CCN2CC(NC(=O)c3csc(C)n3)CC2=O)cc1 (configuration not stated),.,.,.,-20%,.,.
CC(=O)Nc1ccccc1-c1nccc2c(=O)cc(N(C)C3CCOCC3)oc12,.,.,.,15%[176 µM],.,.
CC1CCN(C(=O)CN2CCCC(c3nc4ccccc4o3)C2)CC1 (configuration not stated),.,.,.,39%,.,.
Cc1cc(C)cc(-n2c(SCC(=O)NCc3ccc4c(c3)OCO4)nc3ccccc3c2=O)c1,18µM*,4%,-8,10%,7.3µM*,1%
CN(C1=C(N2CCOCC2)C(=O)c2ccccc2C1=O)c1ccccc1,16µM*,-28%,-86*,-2%,13µM*,-17%
COc1ccc(N/C(N)=N/c2nc(C)cc(C)n2)cc1,?,2%,82,-5%,-21%,3%
Cc1ccc(S(=O)(=O)N/N=C/c2cc(Br)c(C)o2)cc1,?,15%[9.24 µM],12,?,16µM*,5%
O=C(Nc1cccnc1)Nc1ccc(F)c(Cl)c1,?,3%,-20,-5%,-26%,-4%
Cc1nc(C(=O)Nc2cc(F)cc(Cl)c2)sc1C1(C)CC(c2ccccc2)=NO1 (configuration not stated),21µM*,-3%,?,?,16µM*,-11%
